Screens (PubChem BioAssay)
Hits are enriched below; roughly 5.7% of the tested compounds scored in any of these assays.
Gal4-VP16 FLuc – VP16 counterscreen qHTS for inhibitors of ROR gamma transcriptional activity; Drosophila S2 Gal4-VP16 UAS-luciferase, luminescence, 20 h; actives 3.5% (n = 310,000); Potency, µM (series often up to 53.6 µM), for the others: at the highest dose activity, negative = inhibition, most hits filed as inhibitors;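 further: Gal4-VP16 expression switched on by copper sulfate through the metallothionein promoter; nearly all actives have a fitted effect of over 50% in size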
RORgamma inh – qHTS for inhibitors of ROR gamma transcriptional activity; Nuclear receptor ROR-gamma (Mus musculus), P51450; Drosophila S2 Gal4-RORgamma UAS-luciferase reporter, 20 h; Potency, µM (series often up to 53.6 µM), inactives show at the highest dose activity change, negative = inhibition, most hits filed as inhibitors; actives 5.4% (n = 310,000); AID 2551, 2010; further: nearly all actives have a fitted effect of over 60% in size
Target sequence (P51450 whole entry, looked up, the tested form may be a part): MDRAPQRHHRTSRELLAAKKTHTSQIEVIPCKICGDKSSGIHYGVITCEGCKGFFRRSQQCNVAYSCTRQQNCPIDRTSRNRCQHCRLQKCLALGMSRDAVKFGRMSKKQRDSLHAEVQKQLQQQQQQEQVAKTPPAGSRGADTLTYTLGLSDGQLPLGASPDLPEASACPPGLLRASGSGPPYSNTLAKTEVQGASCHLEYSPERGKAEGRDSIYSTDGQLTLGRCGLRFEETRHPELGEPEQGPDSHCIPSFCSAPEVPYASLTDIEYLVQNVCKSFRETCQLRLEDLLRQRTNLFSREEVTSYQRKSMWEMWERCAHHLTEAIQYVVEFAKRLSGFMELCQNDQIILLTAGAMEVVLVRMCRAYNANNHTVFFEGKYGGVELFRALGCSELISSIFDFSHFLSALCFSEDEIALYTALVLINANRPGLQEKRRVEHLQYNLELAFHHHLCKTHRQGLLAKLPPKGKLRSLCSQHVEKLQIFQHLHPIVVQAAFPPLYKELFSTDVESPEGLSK
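Read-out: Photinus luciferase luminescence; inhibitors lower reporter signal. Insect Schneider cells with Gal4-ROR gamma fusion under metallothionein promoter, UAS reporter; 700 uM final copper sulfate induction, 20 hr, ambient temperature.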
NPSR antag – qHTS Assay for Antagonists of the Neuropeptide S Receptor: cAMP Signal Transduction. Q6W5P4. CHO-NPSR cells, cAMP TR-FRET, antagonist mode. Potency, µM (doses to about 38.3 µM), for inactives: top-dose activity change, negative = inhibition, actives largely listed as inhibitors. actives 1% (n = 220,000). AID 1461, 2008; further: nearly all actives have a fitted effect of over 50% in size
B2AR arrestin – qHTS assay of beta-arrestin-biased ligands of beta2-adrenergic receptor; Beta-2 adrenergic receptor (Homo sapiens), P07550; beta-arrestin recruitment to beta2AR, cell-based reporter; Potency, µM (series often up to 46.1 µM), without a hit: top-dose activation, hits mostly activators; actives 0.02% (n = 330,000); AID 492947, 2010;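 further: 0% = DMSO controls and full agonism = EC100 isoproterenol or metaproterenol; nearly all actives have a fitted effect of over 65% in size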
Numbers without * were called inactive; ? = inconclusive; / = no result shown; [ ] = remark or other dose. The call rests on the fitted dose curve; in most records, active means well fitted curve in the direction sought with a large enough effect; inconclusive means small, poorly fitted or top-dose-only effect, or another doubt; inactive means no such curve, though single readings can be large; an effect the other way counts as inactive or inconclusive. Unless noted, on the % scale 0 is the no-effect control and ±100 the full control effect; potency means the concentration at half of the fitted maximal effect.

SMILES | Gal4-VP16 FLuc | RORgamma inh | NPSR antag | B2AR arrestin
Cc1ccc(OCC(=O)NNC(=S)NC(=O)C(C)(C)C)c(Br)c1 | 3.6% | 11.2µM* | -16.0% | 0.3%
COc1cc(C(=O)Oc2c(CN3CCOCC3)cc(Cl)c3cccnc23)cc(OC)c1OC | 2.51µM* | 4.47µM* | -26.2%[46.1 µM] | 3.55µM*
CC(C)(C)c1ccc(C(=O)NC(=S)N2CCOCC2)cc1 | 1µM* | 1.12µM* | / | 0.0%
CN(Cc1cccs1)c1ncnc2sccc12 | 1.26µM* | -13.6% | -13.4%[46.1 µM] | -0.2%
Cc1cccc(-c2nsc(SCC(=O)Nc3ccc4c(c3)OCO4)n2)c1 | -5.0% | -12.5% | -2.6% | -0.2%
O=C(Cc1cccc2ccccc12)N/N=C/C=C/c1cccc([N+](=O)[O-])c1 | ? | 12.6µM* | -9.6%[46.1 µM] | -0.3%
COC(=O)[C@H](Cc1ccccc1)NC(=O)O[C@@H]1C(=O)c2cc(OC)ccc2O[C@H]1c1cccc(OC)c1 | -23.7% | 22.3% | / | /
N#CC(c1ccccc1)c1ccc2c(C(F)(F)F)cc(C(F)(F)F)nc2n1 (stereo unspecified) | ? | 11.2µM* | ? | 0.3%
S=C(Nc1ccc(Br)cc1)Nc1ccc2c(c1)OCCO2 | ? | 17.8µM* | / | -0.2%
COc1ccc(NC(=S)N/N=C/c2cccn2Cc2ccccc2F)cc1 | 1.41µM* | 0.282µM* | -14.0% | -0.1%
CCCCC(=O)NC(=S)Nc1c(C)cc(Br)cc1C | ? | 5.62µM* | -25.5% | -2.2%
O=C(CSc1ncccn1)NCc1cccs1 | 16.0% | 26.0% | 13.5% | -0.1%
CC1CCN(Cc2c(C(=O)N/N=C/c3cc(Br)ccc3O)nnn2-c2nonc2N)CC1 | 7.08µM* | 3.55µM* | / | -0.3%
C[C@](O)(C(=O)Nc1ccc(S(=O)(=O)c2ccccc2)cc1)C(F)(F)F | 1.4% | 22.0% | / | /
CCn1c(C)nc2cc(S(=O)(=O)C(F)(F)F)ccc21 | ? | ? | 7.2%[46.1 µM] | -0.3%
Cc1sc2ncnc(N3CCN(CCOc4ccc(Cl)cc4)CC3)c2c1C | 3.55µM* | ? | -22.9%[46.1 µM] | 0.1%
O=C(CN1CCN(c2nc(-c3ccccc3)cs2)CC1)NNC(=O)c1ccco1 | 5.7% | 15.7% | 10.5% | 0.0%
COC(=O)CN1CC(=O)c2ccccc2S1(=O)=O | 23.2% | -8.7% | / | /
S=C(Nc1ccccc1)Nc1ccc(OCc2ccc(Cl)cc2Cl)cc1 | 7.08µM* | 1.41µM* | -15.4%[46.1 µM] | -0.2%
CCCCn1c(N)c(N(CC(C)C)C(=O)CC2CCCCC2)c(=O)[nH]c1=O | / | / | / | -0.3%
O=C(Nc1nc2c(s1)CN(Cc1ccccc1)CC2)C1CCC1 | 10.7% | -5.0% | 0.9% | -1.0%
CCCn1nnc(NC(=S)NC(=O)c2cccs2)n1 | 5.62µM* | 2µM* | 3.0%[46.1 µM] | -0.2%
Cc1ccc(NC(=S)NNc2ncc(C(F)(F)F)cc2Cl)c(C)c1 | ? | 10µM* | -11.2%[46.1 µM] | -0.5%
CN(C)/C=N/C(=S)Nc1ccccc1Cl | 8.4%[10 µM] | 6.31µM* | 6.9% | -0.4%
COc1ccc(CNC(=S)Nc2ccccc2)cc1Cl | ? | ? | / | -0.3%
SMILES | Gal4-VP16 FLuc | RORgamma inh | NPSR antag | B2AR arrestin
COCCN(CCOC)c1nc(C)nc2c1nc(-c1ccccc1)n2CCCN1CCCCC1C (stereo unspecified) | -2.8% | -5.6% | / | /
CCOC(=O)c1c(C)[nH]c(=S)c(C#N)c1-c1ccc(OC)cc1 | ? | 12.6µM* | -17.5%[46.1 µM] | -0.2%
COC(=O)Cc1[nH]n(-c2nc3ccccc3s2)c(=O)c1C(C)=Nc1ccc(Cl)cc1 | -19.7% | 11.2µM* | -7.1% | -0.7%
COc1cc(C(=O)N/N=C(\C)c2ccc3c(c2)OCO3)cc(OC)c1OC | -5.7% | -22.5% | 25.6% | -0.2%
CC(=O)Nc1ccc2c(c1)CCCC2 | 15.9% | ? | -23.1% | -0.1%
Cc1ccc(N=Cc2cccc(O)c2O)c(C)c1 | ? | 10µM* | -15.0%[46.1 µM] | 4.0%
COc1ccc(NC(=S)Nc2nc(CC(=O)Nc3ccccc3OC)cs2)cc1 | 4.47µM* | 1.78µM* | -16.6%[46.1 µM] | 3.1%
CCC(C)c1ccc(C(C)NC(=S)NC2CCCCC2)cc1 (stereo unspecified) | 2µM* | 2.82µM* | / | 3.8%
O=C(Nc1nnc(C2=COCCO2)o1)c1ccc(F)cc1 | 0.794µM* | 0.891µM* | / | -0.2%
C=CCNC(=S)NNC(=O)c1csc(C)c1CC | -16.6% | 8.91µM* | 7.3%[46.1 µM] | 0.1%
COc1ccc(-c2csc(NC(=S)NC(=O)/C=C/c3ccco3)n2)cc1Br | ? | 7.94µM* | ? | -0.1%
CCCCCCCCCCCCCCC[C@H](O)[C@@H](N)CO | 6.3% | -20.1% | / | /
Cc1cc(S(=O)(=O)ON2C(=O)c3ccccc3C2=O)ccc1F | 12.6µM* | ? | / | -0.2%
Cc1nn(-c2ccccc2)c(Cl)c1/C=N/Nc1nc2ccccc2n1C | 3.55µM* | 1.12µM* | -27.0% | 0.3%
O=C(C[n+]1ccccc1)Nc1ccccc1C(F)(F)F | -4.9% | -22.5% | / | -0.9%
COc1ccc(OC)c(C2CC(=O)Nc3c2c(=O)[nH]c2ncnn32)c1 (stereo unspecified) | 1.6% | 3.0% | 19.3% | -0.3%
CC(C)(C)c1ccc(/C=N/NC(=S)Nc2cccnc2)cc1 | 1.26µM* | 0.178µM* | -56.1% | -0.2%
O=C(N/N=C/c1cc(Cl)cc([N+](=O)[O-])c1O)C1CC1 | 2µM* | 0.631µM* | 25.7% | 0.2%
COc1ccccc1C(=O)Nc1nc(-c2ccc(S(=O)(=O)N3CCOCC3)cc2)cs1 | 3.16µM* | -22.3% | ? | -0.2%
c1ccc(-c2csc3ncnc(N4CCOCC4)c23)cc1 | 2.0% | -0.3% | 36.9% | -0.1%
CCSc1cc(C)nc2c(-c3ccccc3)cnn12 | -6.1% | -14.5% | 8.4%[7.67 µM] | -1.0%
COc1ccccc1NC(=O)c1cnc(SCC(=O)NCC2CCCO2)n(C)c1=O (stereo unspecified) | / | / | / | 5.1%
O=C(NN1CCCCC1)c1cccc2ccccc12 | -8.4% | -15.6% | 17.3% | -0.1%
N/C(Cc1ccc(Cl)cc1)=N\OC(=O)c1ccc2ccccc2c1 | 20µM* | -25.9% | -5.7%[46.1 µM] | 3.5%
O=C(NCC(c1ccco1)N1CCc2ccccc2C1)c1ccc(Br)cc1 (stereo unspecified) | / | / | / | 0.2%
SMILES | Gal4-VP16 FLuc | RORgamma inh | NPSR antag | B2AR arrestin
COc1ccc(-c2nc(CSCC(=O)NCCCN3CCCC3=O)c(C)o2)cc1 | 11.2µM* | -24.1% | / | -0.3%
CC(=O)Nc1ccc(NC(=O)CSc2nnc(-c3ccc4c(c3)OCO4)o2)cc1 | / | / | / | 0.0%
Cc1ccc(CCNC(=O)c2cccc(N3CCCC3=O)c2)cc1 | -0.3% | 5.8% | / | 0.4%
COc1cc(NC(=S)Nc2ccc3c(c2)OCCO3)cc(OC)c1OC | 23.6% | -22.4% | 7.8% | -0.5%
CC(C)(Oc1ccc(Cl)cc1)C(=O)NC1CC1 | / | / | / | 0.1%
CCC(C)(C)NC(=O)c1cc(S(=O)(=O)N2CCCCC2)ccc1N1CCOCC1 | 3.4% | 15.8% | -7.5% | 0.1%
COC(=O)[C@H](c1ccccc1Cl)N1CCc2sccc2C1 | 0.3% | -17.4% | / | 0.0%
